Test results as given in the supplement of paper PMC3334620.
Whole data set: some 33,000 sequences, median “E-score (-0.5 to 0.5)” near -0.035, cut for the highest 2% near 0.34. Shown is part of a subset that was picked to be rich in the highest values.

What follows are sequences tested against T1, Mot3 (UniProt P54785) (assay: PBM E-score (8-mer binding enrichment) (E-score (-0.5 to 0.5)); higher = stronger / more preferred TF binding). Conditions: protein concentration: 200 nM; construct: GST-full length.
T1 sequence: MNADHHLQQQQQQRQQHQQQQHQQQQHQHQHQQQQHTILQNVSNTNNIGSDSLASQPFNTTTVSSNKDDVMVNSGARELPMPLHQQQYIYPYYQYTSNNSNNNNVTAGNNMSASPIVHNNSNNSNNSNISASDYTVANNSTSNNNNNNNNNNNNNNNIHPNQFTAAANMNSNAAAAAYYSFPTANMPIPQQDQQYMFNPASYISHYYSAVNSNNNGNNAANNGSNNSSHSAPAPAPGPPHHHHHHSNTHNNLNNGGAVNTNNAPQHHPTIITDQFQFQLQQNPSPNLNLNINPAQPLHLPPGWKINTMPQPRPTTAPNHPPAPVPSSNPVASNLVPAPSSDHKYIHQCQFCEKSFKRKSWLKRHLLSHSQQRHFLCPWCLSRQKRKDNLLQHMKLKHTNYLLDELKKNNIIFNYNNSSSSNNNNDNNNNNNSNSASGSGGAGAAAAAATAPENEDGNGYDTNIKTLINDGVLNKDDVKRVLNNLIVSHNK
In short: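 PURExpress in vitro transcription/translation supplied GST-tagged yeast transcription factors, either full-length or DNA-binding domain. Applied at about 100-200 nM to universal all-10-mer Agilent arrays double-stranded by primer extension, the bound protein was detected with fluorescent anti-GST. E-scores, modified Wilcoxon-Mann-Whitney statistics, were given by the Universal PBM Analysis Suite to ungapped eight-base words pooled with their reverse complements after masliner normalisation.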
With CAAAGGTA the “PBM E-score” value was 0.212. With AGTTCGAC the “PBM E-score” value was 0.0301. In the case of GCTTTACA, the “PBM E-score” value is reported as 0.325. With CACTGGCC the “PBM E-score” value was -0.267. In the case of GACACGAC, the “PBM E-score” value is reported as 0.31. In the case of CCACTCGA, the “PBM E-score” value is reported as -0.0827. With CTGCAGCA the “PBM E-score” value was -0.0262. In the case of AAGTGTAC, the “PBM E-score” value is reported as 0.0824. For CCAGACGG, the “PBM E-score” value was -0.383. For ATTACAGG, the “PBM E-score” value was 0.359. CGAATTCG was tested, and the “PBM E-score” value was -0.137. In the case of GACATAGA, the “PBM E-score” value is reported as 0.0532. For AGTACCTC, the “PBM E-score” value was -0.107. With ACTTTCCC the “PBM E-score” value was 0.0581. For AGTTCCGA, the “PBM E-score” value was -0.142. With TAAACCTA the “PBM E-score” value was -0.01. ATGGAAAA was tested, and the “PBM E-score” value was -0.0018. For ACAGCCAT, the “PBM E-score” value was 0.172. With GAGAGGCA the “PBM E-score” value was 0.239. For ACAACTAG, the “PBM E-score” value was -0.0235. With AAGCAACG the “PBM E-score” value was 0.0783. In the case of AGGTGTGC, the “PBM E-score” value is reported as 0.0416. CATACACA was tested, and the “PBM E-score” value was 0.219. For AGCTCAGC, the “PBM E-score” value was -0.206. CTCCGAAC was tested, and the “PBM E-score” value was -0.132. In the case of GATGTATA, the “PBM E-score” value is reported as 0.195. For AATACAAG, the “PBM E-score” value was 0.313. For AATAGGAA, the “PBM E-score” value was 0.415. CCAGGAAC was tested, and the “PBM E-score” value was 0.406. ACGTACCT was tested, and the “PBM E-score” value was 0.292. GCCTTGCA was tested, and the “PBM E-score” value was -0.00236. With GAGGGTGA the “PBM E-score” value was -0.208. For ATACATCC, the “PBM E-score” value was 0.201. For AAGGTCCC, the “PBM E-score” value was -0.184. With CAAAGGAA the “PBM E-score” value was 0.415. In the case of GACATGTC, the “PBM E-score” value is reported as 0.191. CGCAGGTA was tested, and the “PBM E-score” value was 0.35. GTTTCCAA was tested, and the “PBM E-score” value was -0.12. CCAAGCGG was tested, and the “PBM E-score” value was -0.135. CATCTGCA was tested, and the “PBM E-score” value was -0.0636. With CGTTAAAA the “PBM E-score” value was 0.151. For GACTTCCA, the “PBM E-score” value was -0.126. In the case of TGGCAAAA, the “PBM E-score” value is reported as 0.0985. In the case of GCCTTAAA, the “PBM E-score” value is reported as 0.349. In the case of AAAAGGTC, the “PBM E-score” value is reported as -0.161. For CGTGTTAG, the “PBM E-score” value was 0.354. With AACTACCG the “PBM E-score” value was -0.0555. For AGGAAACA, the “PBM E-score” value was 0.391. With ACACCTAA the “PBM E-score” value was 0.168. For ACACGATG, the “PBM E-score” value was 0.199. For CGAGGCAA, the “PBM E-score” value was 0.318. GCATGTAA was tested, and the “PBM E-score” value was 0.41. With GCGTAAAA the “PBM E-score” value was 0.314. ATGCTTAG was tested, and the “PBM E-score” value was 0.0516. CCTGTAAA was tested, and the “PBM E-score” value was 0.335. AACGTGTA was tested, and the “PBM E-score” value was 0.415. With ATGTACAC the “PBM E-score” value was 0.338. For AGGCACAC, the “PBM E-score” value was 0.487. TCAGGCCA was tested, and the “PBM E-score” value was -0.0359. In the case of ACTCCGGG, the “PBM E-score” value is reported as -0.248. GGAGAAAC was tested, and the “PBM E-score” value was -0.149. For CCGGATGC, the “PBM E-score” value was -0.24. CGTGTAGC was tested, and the “PBM E-score” value was 0.228. ACAGGAGA was tested, and the “PBM E-score” value was -0.0281. For CATGTATA, the “PBM E-score” value was 0.376. For CGGCACGA, the “PBM E-score” value was 0.00099. With CCAAAGTC the “PBM E-score” value was -0.189. CCTTTACC was tested, and the “PBM E-score” value was 0.102. For GTAAGGAA, the “PBM E-score” value was 0.366. For GTCTGTAA, the “PBM E-score” value was 0.149. For AAAGGCTT, the “PBM E-score” value was -0.0548. CAGGCAGG was tested, and the “PBM E-score” value was 0.306. AGCATGTG was tested, and the “PBM E-score” value was 0.179. AATTTTAG was tested, and the “PBM E-score” value was 0.004. In the case of ATGCCTGG, the “PBM E-score” value is reported as 0.127. GTCATGGA was tested, and the “PBM E-score” value was -0.179. ATTACACC was tested, and the “PBM E-score” value was 0.299. In the case of ATGACCAT, the “PBM E-score” value is reported as 0.0148. With TGCAGCCA the “PBM E-score” value was -0.192. For CCCATGTA, the “PBM E-score” value was 0.377. With AATAACAG the “PBM E-score” value was 0.254. TGCAGGCA was tested, and the “PBM E-score” value was 0.484. In the case of TGAAGTCA, the “PBM E-score” value is reported as 0.0305. For AAGACCGC, the “PBM E-score” value was -0.139. CTTACCTA was tested, and the “PBM E-score” value was 0.175. GGTGTGTA was tested, and the “PBM E-score” value was 0.335.
